PubChem BioAssay (NCI)
The panel holds about 79,000 compounds, 15% with a hit somewhere; the sample as a whole holds those more often. Activity calls are given as the source filed them. Rule as the data show it: active = growth inhibition above about 70%; inactive = the rest.

Columns and labels:
[1] = NCI Yeast Anticancer Drug Screen. Data for the rad50 strain (AID 155);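 also: 0% = growth of vehicle-only cultures of the same strain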; conditions: S. cerevisiae rad50 strain growth inhibition, stronger effect = higher value
Summary of the method: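 Compounds were tested on a yeast strain with an engineered DNA damage repair alteration; the reported value is growth inhibition normalised to vehicle treatment.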

[2] = NCI Yeast Anticancer Drug Screen. Data for the mec2-1 strain (AID 157); conditions: S. cerevisiae mec2-1 strain, stronger effect = higher value
Summary of the method: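 Strain: mec2-1 (DNA repair/cell cycle alteration). Compound exposure, then growth measured; inhibition expressed relative to vehicle.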

[3] = NCI Yeast Anticancer Drug Screen. Data for the sgs1 mgt1 strain (AID 161);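 also: 0% = growth of cultures given vehicle only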; conditions: S. cerevisiae sgs1 mgt1 strain, stronger effect = higher value
Summary of the method: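 Genetically altered yeast, compound exposure, growth inhibition relative to vehicle.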

[4] = NCI Yeast Anticancer Drug Screen. Data for the cln2 rad14 strain (AID 165);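 also: 0% = growth equal to vehicle treated cultures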; conditions: S. cerevisiae cln2 rad14 strain, stronger effect = higher value
Summary of the method: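 Compounds are applied to the cln2 rad14 yeast strain, and growth is then compared with that of vehicle-treated cultures to give inhibition.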

[5] = NCI Yeast Anticancer Drug Screen. Data for the bub3 strain (AID 167); conditions: S. cerevisiae bub3 mutant strain, stronger effect = higher value
Summary of the method: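 Growth of a checkpoint-deficient yeast mutant is measured after compound exposure. Values represent inhibition relative to vehicle.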

[6] = NCI Yeast Anticancer Drug Screen. Data for the mlh1 rad18 strain (AID 175); conditions: S. cerevisiae mlh1 rad18 strain growth inhibition, stronger effect = higher value
Summary of the method: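 Read-out is yeast growth inhibition, calculated against vehicle-only controls. The compound was applied to a strain engineered with DNA damage repair alterations.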

[7] = at 5.0 µM (retest, dose inferred, filed as 0.5)
[8] = at 50.0 µM (retest, dose inferred, filed as 5.0)

Measured: growth inhibition

Nc1c(C(=O)Nc2ccccc2)[n+]([O-])c2ccccc2[n+]1[O-]
active: [1]; [8] 73% | [1]; at 50.0 µM 98.2% | [2]; at 50.0 µM 97.7% | [3]; [8] 88% | [3]; at 50.0 µM 98% | [4]; [8] 78% | [4]; at 50.0 µM 97.2% | [5]; [8] 90% | [5]; at 50.0 µM 98.7% | [6]; [8] 91% | [6]; at 50.0 µM 98.2%
inactive: [1]; [7] -2% | [2]; [7] -3% | [2]; [8] 60% | [3]; [7] 1% | [4]; [7] -8% | [5]; [7] -4% | [6]; [7] -4%

S=C(C(=S)N1CCOCC1)N1CCOCC1
inactive: [1]; [7] 14% | [1]; [8] 16% | [1]; at 50.0 µM 0.05% | [2]; [7] 12% | [2]; [8] 16% | [2]; at 50.0 µM 26.1% | [3]; [7] 19% | [3]; [8] 27% | [3]; at 50.0 µM 12.8% | [4]; [7] 15% | [4]; [8] 12% | [4]; at 50.0 µM -16.8% | [5]; [7] 22% | [5]; [8] 23% | [5]; at 50.0 µM 11.8% | [6]; [7] 16% | [6]; [8] 16% | [6]; at 50.0 µM 7.95%

Cc1ccc2c(c1)C1(SC(C)C(=O)N1c1ccc(Cl)cc1)C(=O)N2CN1CCOCC1 (configuration not stated)
inactive: [1]; [7] 5% | [1]; at 50.0 µM 18.6% | [2]; [7] -4% | [2]; at 50.0 µM 5.5% | [3]; [7] -3% | [3]; at 50.0 µM 0.4% | [4]; [7] -4% | [4]; at 50.0 µM -17.3% | [5]; [7] 11% | [5]; at 50.0 µM 16% | [6]; [7] 11% | [6]; at 50.0 µM 29.9%
active: [1]; [8] 98% | [2]; [8] 97% | [3]; [8] 95% | [4]; [8] 92% | [5]; [8] 97% | [6]; [8] 98%

C=C1OC(=O)C(=O)N1CC(=O)O
inactive: [1]; [7] -156% | [1]; [8] -170% | [1]; at 50.0 µM -1.35% | [2]; [7] -50% | [2]; [8] -54% | [2]; at 50.0 µM 5.4% | [3]; [7] -61% | [3]; [8] -70% | [3]; at 50.0 µM -5.5% | [4]; [7] -54% | [4]; [8] -69% | [4]; at 50.0 µM 44.9% | [5]; [7] -70% | [5]; [8] -82% | [5]; at 50.0 µM -6.45% | [6]; [7] -139% | [6]; [8] -119% | [6]; at 50.0 µM 4.05%

CCCCCCCCC(=O)NCCCNCCCNC(=O)CCCCCCCC
inactive: [1]; [7] -17% | [1]; [8] -17% | [1]; at 50.0 µM 69% | [2]; [7] -18% | [2]; [8] -18% | [2]; at 50.0 µM 50.2% | [3]; [7] -4% | [3]; [8] -4% | [3]; at 50.0 µM 66.3% | [4]; [7] -22% | [4]; [8] -22% | [5]; [7] -28% | [5]; [8] -28% | [6]; [7] -11% | [6]; [8] -11%
active: [4]; at 50.0 µM 92.2% | [5]; at 50.0 µM 90.8% | [6]; at 50.0 µM 89.3%

Cc1ccc(SC2=C(N(C)C)C(=O)c3ccccc3C2=O)cc1
active: [1]; [8] 90% | [1]; at 50.0 µM 96% | [2]; [8] 94% | [3]; [8] 91% | [3]; at 50.0 µM 77.3% | [4]; [8] 94% | [5]; [8] 90% | [5]; at 50.0 µM 95.2% | [6]; [8] 89% | [6]; at 50.0 µM 89.7%
inactive: [1]; [7] 3% | [2]; [7] -13% | [2]; at 50.0 µM 14.1% | [3]; [7] -1% | [4]; [7] 42% | [4]; at 50.0 µM 58.1% | [5]; [7] 4% | [6]; [7] -3%

O=C(OCC1OC(OCC(OC(=O)c2ccccc2)C(OC(=O)c2ccccc2)C(OC(=O)c2ccccc2)c2cnn(-c3ccccc3)n2)C(OC(=O)c2ccccc2)C(OC(=O)c2ccccc2)C1OC(=O)c1ccccc1)c1ccccc1 (configuration not stated)
inactive: [1]; [7] -6% | [1]; [8] -1% | [2]; [7] -14% | [2]; [8] -21% | [3]; [7] -1% | [3]; [8] -6% | [4]; [7] 6% | [4]; [8] 7% | [5]; [7] -12% | [5]; [8] 4% | [6]; [7] -4% | [6]; [8] -10%
active: [1]; at 50.0 µM 97.5% | [2]; at 50.0 µM 94.8% | [3]; at 50.0 µM 98% | [4]; at 50.0 µM 98.6% | [5]; at 50.0 µM 96.8% | [6]; at 50.0 µM 97.7%

Cc1ccc(S(=O)(=O)OC(COC(=O)c2ccc([N+](=O)[O-])cc2)C2OC(C)(C)OC2C(SCc2ccccc2)SCc2ccccc2)cc1 (configuration not stated)
active: [1]; at 50.0 µM 96.8% | [2]; at 50.0 µM 86.5% | [3]; at 50.0 µM 95.5% | [5]; at 50.0 µM 89% | [6]; at 50.0 µM 93.7%
inactive: [1]; [7] 4% | [1]; [8] 10% | [2]; [7] 5% | [2]; [8] 1% | [3]; [7] -1% | [3]; [8] 5% | [4]; [7] 2% | [4]; [8] 8% | [4]; at 50.0 µM 39.2% | [5]; [7] 17% | [5]; [8] 23% | [6]; [7] 6% | [6]; [8] -2%

COc1ccccc1NC(=O)CC(=O)N1N=C(C)C(N=Nc2ccc(I)cc2)C1=O (configuration not stated)
active: [1]; at 50.0 µM 93% | [3]; at 50.0 µM 83.1% | [6]; at 50.0 µM 85.6%
inactive: [1]; [7] 5% | [1]; [8] 36% | [2]; [7] 6% | [2]; [8] 30% | [2]; at 50.0 µM 11.1% | [3]; [7] 6% | [3]; [8] 28% | [4]; [7] 2% | [4]; [8] 20% | [4]; at 50.0 µM -39.5% | [5]; [7] 5% | [5]; [8] 41% | [5]; at 50.0 µM 33% | [6]; [7] 2% | [6]; [8] 41%
